High-throughput results from PubChem.
PHOSPHO1 inh – inhibitors of human PHOSPHO1 phosphatase; recombinant PHOSPHO1, absorbance phosphatase assay; AID 1565; Q8TCT1; 290,000 tested, 1.1% active; inhibition, % at 13.3 µM; in the data active means inhibition above about 60%
Target sequence (Q8TCT1 whole entry, looked up): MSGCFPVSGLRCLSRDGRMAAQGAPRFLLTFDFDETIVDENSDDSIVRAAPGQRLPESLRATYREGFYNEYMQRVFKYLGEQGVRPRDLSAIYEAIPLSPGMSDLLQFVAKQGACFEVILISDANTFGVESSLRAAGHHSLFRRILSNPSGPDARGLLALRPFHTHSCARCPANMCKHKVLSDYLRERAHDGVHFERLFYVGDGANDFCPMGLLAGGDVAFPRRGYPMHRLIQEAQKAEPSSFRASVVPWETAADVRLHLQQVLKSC
A3A deaminase – inhibitors of human APOBEC3A DNA deaminase. recombinant A3A, FAM/TAMRA ssDNA deamination fluorescence. 330,000 tested, 0.41% active. P31941. inhibition, % at 20 µM;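 active means at least 40% inhibition at 20 µM here, with at most 30% in a related deaminase screen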;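 further: plate controls were A3A with DMSO for no effect and wells lacking A3A enzyme for full effect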
Wnt bcat act – activates Wnt/beta-catenin signaling in a reporter cell assay | activator, plate reader | 300,000 tested, 1.2% active | activation, % at 9.35 µM; in the data active means activation above about 30%, passing the limit was not always enough; inconclusive means no clear call, values can overlap the other calls;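 further: 0% = neutral control wells and 100% = positive control wells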
esBAF inh – SWI/SNF esBAF complex inhibition | AID 602393 | mouse ES cells, Bmi1-luciferase knock-in reporter, 24 h; 100% = twice the neutral-well signal | 350,000 tested, 2% active | reporter increase, % at 12.5 µM; in the data active means activation above about 40%; inconclusive means no clear call, values can overlap the other calls;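 further: 0% = median of the plate's neutral control wells and 100% = double that signal; a rise in the Bmi1 reporter signal indicates esBAF inhibition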
A3G deaminase – APOBEC3G (human) deaminase inhibition. AID 493012. 330,000 tested, 0.28% active. Q9HC16. recombinant A3G, ssDNA deamination FAM/TAMRA fluorescence. inhibition, % at 20 µM;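 active means inhibition of at least 40% at 20 µM, with no more than 30% in the related APOBEC3A deaminase screen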;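 further: plate controls were DMSO wells with A3G for no effect and wells lacking A3G enzyme for full effect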
Target sequence (Q9HC16 whole entry, looked up): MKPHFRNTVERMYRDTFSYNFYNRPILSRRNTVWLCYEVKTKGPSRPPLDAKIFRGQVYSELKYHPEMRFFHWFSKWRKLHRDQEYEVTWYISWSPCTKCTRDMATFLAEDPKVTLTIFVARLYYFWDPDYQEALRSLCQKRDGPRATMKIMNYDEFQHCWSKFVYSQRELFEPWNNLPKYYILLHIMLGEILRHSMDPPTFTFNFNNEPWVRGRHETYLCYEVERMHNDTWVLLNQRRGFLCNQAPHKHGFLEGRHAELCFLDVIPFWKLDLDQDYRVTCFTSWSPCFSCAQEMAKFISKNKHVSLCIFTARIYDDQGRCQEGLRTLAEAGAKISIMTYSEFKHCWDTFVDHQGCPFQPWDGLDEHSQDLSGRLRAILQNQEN
MITF TRPM1 HTS – MITF TRPM1 promoter activation in melanoma cells | AID 588334 | SK-MEL-5 TRPM1-promoter luciferase, 24 h; % of positive control, neutral wells = 0 | activation, % at 12.5 µM | 300,000 tested, 0.75% active;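 active means mean activation of at least 80% with every replicate also reaching 80%; inconclusive means mean reaches 80% but some replicate falls short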;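 further: 0% = neutral control wells and 100% = parthenolide positive control wells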
Active calls of the source: *. Compounds with a hit are over-represented: about 3.6% of the library has one in this group of screens.

`C[C@@H]1CN([C@H](C)CO)C(=O)c2cc(NC(=O)c3ccccc3)ccc2O[C@@H](C)CCCCO[C@H]1CN(C)C(=O)Nc1cccc2ccccc12` gave esBAF inh -8.2.
`COC(=O)C[C@@H]1CC[C@H]2[C@@H](COc3ccc(NC(=O)Nc4cc(C)cc(C)c4)cc3C(=O)N2C)O1` gave esBAF inh 2.4.
COc1ccc(S(=O)(=O)Nc2nnc(CC(C)(C)C)s2)cc1 was read as PHOSPHO1 inh 27.9, A3A deaminase 26.6, Wnt bcat act -1.0, A3G deaminase -11.6 and MITF TRPM1 HTS 3.4.
For O=C(C[C@H]1C[C@H]2c3cc(NC(=O)C4CCOCC4)ccc3O[C@H]2[C@H](CO)O1)NCc1ccc(Cl)cc1 the results were esBAF inh 2.2.
`O=C(O)c1ccc(-n2c(-c3cc(C4CC4)[nH]n3)n[nH]c2=S)cc1` gave PHOSPHO1 inh 63.1*, A3A deaminase -2.7, Wnt bcat act 1.7, A3G deaminase -8.7 and MITF TRPM1 HTS -5.7.
`COc1cc(/C=N/Nc2ccccn2)cc(OC)c1O` gave PHOSPHO1 inh -28.8, A3A deaminase -3.3, Wnt bcat act 0.8, A3G deaminase -7.1 and MITF TRPM1 HTS 12.8.
Screening COc1ccc(O)c(/C=N/N2CCCCC2)c1 returned PHOSPHO1 inh 1.1, A3A deaminase 1.6, Wnt bcat act 32.7*, esBAF inh 6.4, A3G deaminase 2.3 and MITF TRPM1 HTS 29.7.
For CC(C)CC#Cc1ccc2c(c1)O[C@H](CN(C)C(=O)C1CCCCC1)[C@@H](C)CN([C@H](C)CO)S2(=O)=O the results were esBAF inh 4.4.
Screening CCc1nc(CN2CCCC(C(=O)c3ccc4c5c(cccc35)CC4)C2)c(C)[nH]1 (stereo not given) returned PHOSPHO1 inh 60.1*, A3A deaminase -3.0, Wnt bcat act -14.6, A3G deaminase -8.0 and MITF TRPM1 HTS -5.5.
Screening COC(=O)c1ccc(NC(=O)CN2CCOCC2)cc1 returned PHOSPHO1 inh 74.0*, A3A deaminase -0.5, esBAF inh 6.6, A3G deaminase -4.5 and MITF TRPM1 HTS 13.7.
Screening O=C(c1cccc(S(=O)(=O)N2CCCCCC2)c1)N1CCN(c2ccccc2F)CC1 returned PHOSPHO1 inh 42.8, A3A deaminase -3.0, Wnt bcat act -2.6, A3G deaminase -8.1 and MITF TRPM1 HTS -8.3.
Cc1coc(C)c1C(=O)Nc1ccc2ccccc2c1 was read as A3A deaminase -2.2, Wnt bcat act 8.5, esBAF inh 56.7*, A3G deaminase 11.4 and MITF TRPM1 HTS 44.5.
C=CCOc1c(CNc2ccc(C(=O)O)cc2)cccc1OC was read as PHOSPHO1 inh -4.6, A3A deaminase -10.4, Wnt bcat act 3.1, A3G deaminase -6.1 and MITF TRPM1 HTS -1.2.
For CCN(CC)C(=O)Cn1cc(C(=O)C(=O)N2CCN(c3ccccc3)CC2)c2ccccc21 the results were PHOSPHO1 inh 59.4, A3A deaminase -3.9, Wnt bcat act -0.8, esBAF inh -1.4, A3G deaminase -5.1 and MITF TRPM1 HTS -7.0.
For Cc1ccc2cc(C3C(C#N)=C(N)Oc4c3ccc3cccnc43)c(=O)[nH]c2c1 (stereo not given) the results were PHOSPHO1 inh 42.0, A3A deaminase 7.3, Wnt bcat act 1.3, A3G deaminase -3.6 and MITF TRPM1 HTS 7.5.
`COc1ccc(OCc2cc(C(=O)N3CCCC(CO)C3)no2)c2ccccc12` (stereo not given) gave PHOSPHO1 inh 7.5, A3A deaminase -7.4, Wnt bcat act 32.7*, A3G deaminase -5.1 and MITF TRPM1 HTS 21.6.
Screening CC(=O)Nc1ccc(CC(=O)Nc2ccc3c(c2)OC2(CCCC2)O3)cc1 returned Wnt bcat act -5.5 and esBAF inh 46.2*.
Screening CCN(CC)S(=O)(=O)c1cccc(-c2nc3n(n2)Cc2ccccc2-3)c1 returned PHOSPHO1 inh -1.5, A3A deaminase -1.2, Wnt bcat act -1.5, esBAF inh 75.1*, A3G deaminase -0.2 and MITF TRPM1 HTS -16.0.
`COc1ccc(-c2nnc(SCC(=O)NCc3ccco3)o2)cc1` gave PHOSPHO1 inh -42.5, A3A deaminase 1.0, Wnt bcat act 5.5, esBAF inh 16.6, A3G deaminase -5.3 and MITF TRPM1 HTS -3.9.
`C[C@@H]1CN([C@H](C)CO)C(=O)c2cccc(NC(=O)Nc3ccc(F)cc3)c2O[C@@H]1CN(C)C` gave esBAF inh 2.6.
`O=C1c2ccccc2C(=O)N1CCOCCN1C(=O)c2ccccc2C1=O` gave PHOSPHO1 inh -0.3, A3A deaminase -0.3, esBAF inh -4.9, A3G deaminase -8.0 and MITF TRPM1 HTS -8.1.
`COc1cc(/C=N/NC(=O)c2cc3ccccc3cc2O)ccc1OCCN1CCCCC1` gave PHOSPHO1 inh 7.1, A3A deaminase -4.6, Wnt bcat act -4.5, esBAF inh 0.7, A3G deaminase -9.5 and MITF TRPM1 HTS 21.7.
`CC(SC1=NCCS1)C(=O)Nc1nnc(-c2ccc(Cl)cc2)s1` (stereo not given) gave PHOSPHO1 inh 30.2, A3A deaminase -0.5, Wnt bcat act 5.5, esBAF inh 43.0*, A3G deaminase 0.7 and MITF TRPM1 HTS 45.8.
CCOC(=O)c1ccc(CSc2nnc(N)s2)cc1 was read as PHOSPHO1 inh 15.6, A3A deaminase -5.6, esBAF inh 48.4* and A3G deaminase -5.0.
For CCOC(=O)c1ccc(Cl)c(NC(=O)c2ccc(-c3ccccc3)cc2)c1 the results were PHOSPHO1 inh 66.1*, A3A deaminase -1.6, Wnt bcat act 1.9, esBAF inh 38.1, A3G deaminase -7.5 and MITF TRPM1 HTS 23.8.
Screening CCOCCCNC(=O)c1cccc(OC2CCN(S(C)(=O)=O)CC2)c1 returned PHOSPHO1 inh 44.4, A3A deaminase -5.1, Wnt bcat act 12.9, esBAF inh 66.7* and A3G deaminase -4.7.
CCOC(=O)C1=C(CP(=O)(c2ccccc2)c2ccccc2)NC(=O)NC1c1ccc(OC)cc1 (stereo not given) was read as PHOSPHO1 inh -8.6, A3A deaminase 1.9, Wnt bcat act 83.8*, A3G deaminase -5.0 and MITF TRPM1 HTS -9.7.
`O=C1NC(=S)S/C1=C1\Sc2ccccc2N1CCCS(=O)(=O)O` gave PHOSPHO1 inh 71.5*, A3A deaminase -0.7, Wnt bcat act -1.6, esBAF inh 2.5 and A3G deaminase -4.4.
For COc1cccc(CN(C(=O)c2ccco2)C2CCS(=O)(=O)C2)c1 (stereo not given) the results were PHOSPHO1 inh 52.9, A3A deaminase -8.2, Wnt bcat act -1.3, esBAF inh -0.8, A3G deaminase -7.5 and MITF TRPM1 HTS -9.3.
CCCn1nc2cc(C(=O)NCCCCc3ccccc3)ccc2c1OCC was read as PHOSPHO1 inh 38.2, A3A deaminase -4.7, Wnt bcat act -9.6, esBAF inh -13.7, A3G deaminase -9.7 and MITF TRPM1 HTS 9.7.
O=C(NCc1ccc(Cl)cc1)C(=O)c1cn(CC(=O)N2CCOCC2)c2ccccc12 was read as PHOSPHO1 inh 11.6, A3A deaminase 0.1, Wnt bcat act 5.3, esBAF inh 11.7, A3G deaminase -2.3 and MITF TRPM1 HTS 9.2.
`C[C@H](CO)N1C[C@H](C)[C@@H](CN(C)Cc2ccncc2)Oc2ccc(NC(=O)Cc3ccccc3)cc2CC1=O` gave esBAF inh -1.9.
